# Laboratory results taken from PubChem BioAssay (NCATS).
# Unmarked numbers belong to inactive results. Inconclusive results are not listed. Calls of active or inactive are those of the source. Calls come from the whole dose curve; as a rule, active = well fitted curve in the direction sought with a large enough effect; inconclusive = small, poorly fitted or top-dose-only effect, or another doubt; inactive = no such curve, though single readings can be large; an effect the other way counts as inactive or inconclusive.
# Columns and labels:
# [1] = target: Cytochrome P450 3A4 (Homo sapiens) (UniProt P08684); experiment: qHTS Assay for Inhibitors and Substrates of Cytochrome P450 3A4 (AID 884); note: potency is the fitted concentration of half-maximal effect; nearly all actives have a fitted effect of over 50% in size
# Cytochrome P450 3A4 (Homo sapiens), sequence (P08684 whole entry, looked up): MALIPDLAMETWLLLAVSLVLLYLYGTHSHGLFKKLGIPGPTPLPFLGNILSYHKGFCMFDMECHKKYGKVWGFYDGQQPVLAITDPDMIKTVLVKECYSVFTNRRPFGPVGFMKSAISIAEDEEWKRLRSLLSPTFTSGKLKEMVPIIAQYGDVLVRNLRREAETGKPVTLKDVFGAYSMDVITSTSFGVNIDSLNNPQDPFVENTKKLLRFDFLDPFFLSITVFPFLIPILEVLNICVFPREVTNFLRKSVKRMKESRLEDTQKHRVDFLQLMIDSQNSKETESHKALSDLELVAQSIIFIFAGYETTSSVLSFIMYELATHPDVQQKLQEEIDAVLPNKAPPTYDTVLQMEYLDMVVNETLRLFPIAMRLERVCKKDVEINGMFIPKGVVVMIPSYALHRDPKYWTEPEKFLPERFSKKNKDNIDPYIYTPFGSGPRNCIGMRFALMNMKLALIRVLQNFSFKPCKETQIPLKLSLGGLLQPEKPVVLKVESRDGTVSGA
# Outline: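 Luminescent readout of luciferin produced by CYP3A4 (20 nM) dealkylation of Luciferin-PPXE, 25 uM (its KM). NADPH-driven reaction ran 60 min at RT after 10 min compound preincubation; data scaled to 57 uM ketoconazole as 100% inhibition.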
# [2] = target: Cytochrome P450 3A4 (Homo sapiens) (UniProt P08684); experiment: qHTS Assay for Activators of Cytochrome P450 3A4 (AID 885); note: nearly all actives have a fitted effect of over 65% in size
# Outline: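 Activators are scored by enhanced luminescence from CYP3A4 conversion of luciferin-PPXE (25uM, equal to KM) to luciferin, after 60 min at RT with an NADPH-regenerating system.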
SMILES,Potency [1],Potency [2],"activity change, positive = activation [2]"
Cn1c(=O)c(C(=O)COC(=O)c2cc(C(F)(F)F)nc3c(C(F)(F)F)cccc23)c(N)n(CC2CC2)c1=O,3.98 µM (active),inactive,–
COC(=O)[C@@H]1C[C@@]2(O)[C@H](O)[C@H](O)[C@H](O)C[C@H]2N1Cc1ccccc1OS(=O)(=O)c1ccc(C)cc1,7.94 µM (active),inactive,–
Cc1c(C(=O)NC2CCCCC2)sc2nc3ccc(N)cc3n12,1.58 µM (active),inactive,–
COCCN=C1OC(=O)N2C(=O)C3=C4C(C[C@H]5C(=O)N(CC(=O)OC)C(=O)[C@H]5[C@H]4[C@@]12Cc1ccccc1)[C@H]1C(=O)N(CC(=O)OC)C(=O)[C@H]1[C@H]3C (stereo not given in full),15.8 µM (active),inactive,–
COC(=O)[C@@H]1C[C@H]2CC[C@H](O)C[C@H]2N1Cc1ccc(C(C)(C)C)cc1,5.01 µM (active),inactive,–
Cn1c(N)c(C(=O)COC(=O)c2cc(-c3ccco3)nc3ccccc23)c(=O)n(Cc2ccccc2)c1=O,10 µM (active),inactive,–
CC(Cc1ccccc1)C(=O)NCCc1c[nH]c2ccccc12 (stereo not given),2.51 µM (active),inactive,–
CCCNC(=O)OC[C@@H]1O[C@H](CCO/N=C(\C)CCN2CCc3nc(CC)c(CC)cc3C2)C=C[C@@H]1Oc1ccc(OC)cc1,3.98 µM (active),–,-86.1% [at 11.4 µM]
Cc1ccc2oc(=O)c3c4cc(O)c(O)cc4oc3c2c1,20 µM (active),inactive,–
C=CC[C@@H]1C=C[C@@H](O/N=C(/C)CCC(=O)OC[C@@H]2O[C@H](C#Cc3ccccc3)C=C[C@@H]2Oc2ccc(C)cc2)[C@@H](CO)O1,5.01 µM (active),–,-97.7% [at 11.4 µM]
